Experimental findings from ChEMBL document CHEMBL3988442, “University of Dundee, Small-Polar-MMV Screening Library” (2021) are described below.

Hit rate of the full screen: of about 48,000 compounds, about 13,000 (27%) showed an effect of 50% or more. Some of the results follow.

In this experiment the test system is Wolbachia pipientis. Nature of the experiment: Anti-Wolbachia Cell-Based Screen. The format is functional. Set-up: scale not given: in the data most compounds retested in dose-response had high values. Conditions: 5 µM.
Regarding `O=C(C[C@@H]1COC[C@H]2CN(CC3CC3)C[C@@H]12)N1CCCCO1.O=C(O)C(F)(F)F`, the “Percent Effect” value is -10.75%.

For `CN1CCCCC(C2CCN(S(=O)(=O)c3cn(C)cn3)CC2)C1=O` (stereo not given), the “Percent Effect” value worked out at 106.2%. Under `CCc1nc2n(n1)CC(NCc1nc(C)c(C)o1)CC2` (stereo not given) stands -17.82%. As for `CCC(O)CN1CCN(C(=O)c2cc3ccccc3n2CC)CC1` (stereo not given), the figure is 81.21%; as for `CCc1nc(CC)n(CC(=O)N(C)CC(F)(F)F)n1`, 0.1098%; as for `Cc1noc2ncc(S(=O)(=O)Nc3cc(CC(C)(C)C)[nH]n3)cc12`, -3.68%. On to `CN1CCN(Cc2cn3c(n2)CN(C(=O)N2CCOCC2)CC3)CC1.O=C(O)C(F)(F)F.O=C(O)C(F)(F)F`, for which the “Percent Effect” value is -14.48%.

Turning to `CCCc1nc(CN(CC)C(=O)c2ccc3[nH]cnc3c2)no1`, the “Percent Effect” value is listed as -17.17%.

With `CC(C)N1[C@H](Cn2cncn2)C[C@@H]2CN(Cc3cccs3)CC[C@@H]21.O=C(O)C(F)(F)F`, the “Percent Effect” value was found to be 3.978%.

As for `CC(NC(=O)C1CCN(S(N)(=O)=O)CC1)c1cccc(OC(F)F)c1` (stereo not given), the “Percent Effect” value is reported as 6.374%. For `CN(CC1(CO)CCC1)C(=O)c1cc(COc2ccccc2F)[nH]n1`, the “Percent Effect” value was found to be 109.5%.

As for `O=C(c1ccsc1)N1CCCC(c2cc(C(F)(F)F)[nH]n2)C1` (stereo not given), the “Percent Effect” value is 0.1242%. As for `C=C(C)CN1CCC(NC(=O)NCCc2ccc(N(C)C)cc2)CC1`, the figure is -10.94%; as for `CCCN(C(=O)c1cnccn1)c1nc2c(s1)CCc1c-2cnn1C`, 84.76%; as for `Cc1cc(N2CCOC(CN)C2)nc(-c2ccccc2)n1` (stereo not given), 6.388%. As for `Cc1ccc(C)c(OC(C)C(=O)Nc2cccnc2)c1` (stereo not given), the figure is -35.64%; as for `O=C(NCC(F)(F)F)c1coc(COc2cccc(F)c2)n1`, -8.912%. Under `O=C(c1ccc(Cl)cc1)N1CCC(N2CCOC2=O)CC1` stands 107.7%; under `CN(C)CCN1C(=O)CC[C@@H]2[C@H]1CCN2C(=O)c1ccc(C#N)cc1.O=C(O)C(F)(F)F`, -26.6%.

As for `CC(C)CNC(=O)C[S+]([O-])Cc1csc(C2CCCCC2)n1` (stereo not given), the “Percent Effect” value was -4.765%.

For the molecule `CC(=O)N1CCCC1c1ccc(Br)cn1` (stereo not given), the “Percent Effect” value is recorded as 103.5%. Under `CC(C)N1CCC(Cc2cncc(-c3cc(F)ccc3C(=O)O)n2)CC1` stands 98.45%; under `COc1ccccc1CN1CC[C@]2(C[C@@H](OCC(=O)N(C)C)CO2)C1.O=C(O)C(F)(F)F`, -8.079%. As for `CCc1nc(C2CCCN(C(=O)CC3CCOCC3)C2)no1` (stereo not given), the figure is 122.8%. As for `CC(C)c1noc(CCCC(=O)N2CCN(Cc3ccncc3)CC2)n1`, the figure is 9.979%; as for `CNC(=O)C(C)(C)N1CCC[C@H]1C(=O)NC1CC1`, 8.345%.

Take `COCCNC(=O)C1CN(Cc2ccncc2)Cc2ccnn2C1.O=C(O)C(F)(F)F.O=C(O)C(F)(F)F.O=C(O)C(F)(F)F` (stereo not given): the “Percent Effect” value is 13.9%. Under `CN1CCN(C[C@H]2OC[C@@H]3CCN(Cc4ccsc4)C[C@@H]32)CC1` stands 98.94%; under `CC(C)Cc1noc(CN2CCCN(C(=O)c3cccc(Cl)c3)CC2)n1`, -52.16%. As for `CCOc1ccnc(N2CCN(C(=O)c3cc(Cl)c[nH]3)CC2)n1`, the figure is -0.9133%; as for `O=C(O)C(F)(F)F.O=C(O)C(F)(F)F.O=C(O)C(F)(F)F.c1cncc(COCc2cncc3c2CCN(Cc2ccoc2)C3)c1`, 108.7%; as for `O=C(c1ccc[nH]1)N1CCOCC12CCCC2`, 75.31%. Take `Cn1ccc(-c2cc(C(=O)N3CCCCC3)c3ccccn23)n1`: the “Percent Effect” value is on record as 111.2%.

Consider `CCc1ccsc1C(=O)N1CCN(C(=O)c2ccc(C)o2)CC1`, for which the “Percent Effect” value is listed as -4.902%. Under `Cc1cc(C[C@@H]2COC[C@@H]2NC(=O)CN2CCCN(C)CC2)on1` stands -4.417%; under `CCOC(C)c1nc(Cn2cc(C(=O)NC)ccc2=O)cs1` (stereo not given), -7.956%; under `Cc1ccc(C(=O)N2CCc3ncnc(C)c3CC2)o1`, -4.866%. Take `Cn1cccc1C(=O)NCc1cnc2n1CCN(C(N)=O)CC2`: the “Percent Effect” value is -2.634%. Under `O=C(Cc1cccs1)N1Cc2nc(COCC3CC3)oc2C1` stands 106.2%; under `O=C(O)C(F)(F)F.O=C(c1ccoc1)N1CC[C@H]2OCC[C@@]2(COc2ncccc2F)C1`, 0.551%.

For the molecule `Cc1oncc1C(=O)N1C[C@H]2CCCC(N(C)Cc3cccs3)[C@H]2C1.O=C(O)C(F)(F)F` (stereo not given in full), the “Percent Effect” value was 13.96%. Under `O=C(NC1CCOCC1)C1CC(=O)N(Cc2ccccn2)C1` (stereo not given) stands -4.932%; under `CCc1c(C(=O)NCC(=O)OCC2CC2)cnn1-c1ccc(C)cc1`, -8.085%; under `O=C(COc1ccc(Cl)cc1)Nc1cnc(N2CCOCC2)nc1`, -3.73%. Under `CC(C)C(=O)NCCC(=O)N1CCN(c2ccccn2)CC1` stands 125.4%. Under `Fc1cnc(N2CC[C@@H](N3CCOCC3)[C@@H]2Cc2cccnc2)nc1.O=C(O)C(F)(F)F.O=C(O)C(F)(F)F` stands -8.935%; under `CCc1cc(NCCNc2ccncc2C)n2nc(C)c(C)c2n1`, 11.08%. As to `CCN(CCc1nccs1)C(=O)c1sccc1C`, the “Percent Effect” value was -15.07%. As for `CN1CCC2(CC1)CCN(C(=O)c1onc3ccccc13)C2`, the figure is 92.75%; as for `O=c1cc(CN2CCCC2)nc2n1CCCN(Cc1ccco1)C2`, 15.57%; as for `O=C(CCc1cccs1)N1CCc2[nH]nc(COc3ccccc3)c2C1`, 98.05%. As for `c1ccc(-c2cnn3cc(CN4CCC5(CCO5)CC4)cnc23)cc1`, the figure is -14.3%. As for `Cc1nc(-c2ccccc2C(=O)O)cc(C2CCN(C(C)C)C2)n1` (stereo not given), the figure is 107.2%; as for `Cc1ccc(C(=O)NCC(C)Cn2cccn2)c(=O)[nH]1` (stereo not given), -11.2%; as for `CNC(=O)[C@@]12CCO[C@@H]1CCN(Cc1cccc(C)c1)C2.O=C(O)C(F)(F)F`, 5.352%. Consider `CCc1ncc2c(n1)CN(CC(=O)Nc1ccc(Cl)cn1)CC2`, for which the “Percent Effect” value is on record as -11.22%. As for `CS(=O)(=O)c1ccc(NC(=O)CSc2ccc3c(c2)CCC3)cn1`, the figure is 7.446%; as for `N#Cc1cc(S(N)(=O)=O)ccc1NC1CCc2cc(Cl)ccc21` (stereo not given), -7.649%; as for `Cc1nc(C(C)Nc2nc3c(s2)c(C)nn3C)n[nH]1` (stereo not given), 87.1%. For the molecule `NC1CCN(C2CCN(c3ccc(-c4ccco4)cc3)CC2)CC1`, the “Percent Effect” value came to -26.06%. For `Cn1cc(CN2CCCN(CCCc3ccccc3)CC2)cn1`, the “Percent Effect” value is 4.066%. For `CC(C)[C@H](N)CC(=O)Nc1nc(-c2cnc(N3CCOCC3)nc2)cs1.Cl`, the “Percent Effect” value is on record as 116.3%. Under `Cc1nc2c(c(N3CCCC(CO)C3)n1)CCN(Cc1ccco1)CC2` (stereo not given) stands -5.863%. On to `Cc1cccc(N(CCC(N)=O)CC(=O)NC2CCCC2)c1`, for which the “Percent Effect” value was -5.461%. Under `Cc1cccc(CN2CCc3ncnc(N4CCN(C)CC4)c3CC2)n1.O=C(O)C(F)(F)F.O=C(O)C(F)(F)F` stands 101.7%; under `Cn1cnc2c1C(COCC1CC1)CN(C(=O)c1cccs1)C2` (stereo not given), -12.17%.

Turning to `CN1C(=O)COc2ccc(C(=O)Cn3cnc4ccccc4c3=O)cc21`, the “Percent Effect” value was 102.3%. As for `CC1CCN(C(CNC(=O)CCn2cccn2)c2cccs2)CC1` (stereo not given), the figure is 3.155%. As for `CCN(Cc1ccncc1)C(=O)C1COc2c(cccc2OC)C1` (stereo not given), the figure is -5.298%; as for `CN1CC(=O)N(c2cccc(F)c2)CC12CCN(Cc1cncn1C)C2.O=C(O)C(F)(F)F.O=C(O)C(F)(F)F` (stereo not given), -8.718%; as for `COc1ccc2cc(CN(C)CCc3cn[nH]c3)c(=O)[nH]c2c1`, -3.299%. As for `CC(C)CN1C(=O)C2(CCN(CC3CCOCC3)C2)c2ccccc21.O=C(O)C(F)(F)F` (stereo not given), the figure is 3.565%; as for `Cc1nc(C)c(C(=O)N2Cc3cc(F)ccc3CC2C)o1` (stereo not given), -9.907%; as for `CC(C)CN1CCC(C(=O)NCCNC(=O)c2ccco2)CC1`, -4.338%.

For the molecule `CCc1nc(C2CCCN2CC(=O)Nc2nncs2)no1` (stereo not given), the “Percent Effect” value is -0.024%.

As for `O=C(NCCNc1ccc(C(F)(F)F)cn1)c1cncc(Br)c1`, the “Percent Effect” value was 0.7864%.

With `CCCc1nc(C(=O)NCCCn2nnc3ccccc32)cs1`, the “Percent Effect” value was found to be 3.085%. As for `COCCC1(CO)CCCN(Cc2ccc(C#N)cc2)C1` (stereo not given), the figure is 0.3825%; as for `CC(C)CN1CC(O)CN(C(=O)c2cccc(C(F)(F)F)c2)CC1=O` (stereo not given), 93.47%; as for `O=C1CC(c2ccc(F)cc2)Cc2[nH]c(=O)c(C(=O)O)cc21` (stereo not given), -7.153%. Regarding `O=C1CC(C(=O)O)C2(CCN(C(=O)Nc3ccccc3Cl)CC2)N1` (stereo not given), the “Percent Effect” value is given as 8.972%. Under `CS(=O)(=O)Cc1nc(CN2CCOc3ccccc3C2)cs1` stands 2.526%. Under `c1ccc(CCN2CCN(c3ccc4nncn4n3)CC2)nc1` stands -2.088%; under `CNc1cc(C)nc(N2CCC3(CC2)[C@H](O)C[C@@H]3OC)n1`, 12.2%; under `CCc1nc(CN(C)CC(c2cccs2)N2CCOCC2)no1` (stereo not given), -2.837%. As for `CCn1cc2c(n1)C(COCC1CC1)CN(C(=O)c1ccco1)C2` (stereo not given), the figure is 0.7054%; as for `Cc1nc(CN2CCCC2c2[nH]ncc2C(=O)N(C)C)cs1` (stereo not given), 135.6%; as for `O=C(c1cc(Cl)c2c(c1)OCO2)N1CCCC(n2ccnc2)C1` (stereo not given), 1.53%.

With `COc1ccc(NC(=O)NC(C)c2nc[nH]n2)cc1Cl` (stereo not given), the “Percent Effect” value is -12.73%.

Turning to `CNc1cc(C)nc(NCc2cc(C)cc3c(C)c(C)[nH]c23)n1`, the “Percent Effect” value is given as 13.77%. With `COCC(=O)N1CCC(O)(CN2CCN(c3ccccc3)CC2)C1` (stereo not given), the “Percent Effect” value came out at 93.8%. Under `COc1ccc(C(=O)N2CC(c3ccncc3)C2)c(OC)c1OC` stands -3.767%; under `Cc1nc[nH]c1-c1nccn1-c1cccc(CN2CCCC2)c1`, 12.04%; under `Cc1cnn(C(C)C(=O)NCC2CCN(c3cnn(C)c(=O)c3)CC2)c1` (stereo not given), -4.842%.

Turning to `CCOCCOC(C)C(=O)NCc1ccc(N2CCCCC2)cc1` (stereo not given), the “Percent Effect” value was -8.198%. Turning to `NC(=O)N1C[C@@H]2CN(C(=O)c3ccco3)C[C@@H]2C1`, the “Percent Effect” value was -28.89%. Under `O=C(O)C(F)(F)F.O=C(c1ccccc1)N1C[C@@H]2CCCO[C@@H]2[C@H](N2CCOCC2)C1` stands -6.046%; under `CCc1ccc(CC(=O)N2CCN(c3nccn3C)CC2)cc1`, 102.2%; under `CCc1nc(C2CCCN2CC(=O)Nc2nnc(C)s2)no1` (stereo not given), 78.74%. On to `COc1ccc(CN2CCO[C@H]3[C@H](OCc4ccncc4)CC[C@@H]32)cc1.O=C(O)C(F)(F)F.O=C(O)C(F)(F)F`, for which the “Percent Effect” value is listed as 132.4%.
